The record followed here is PubChem BioAssay.

Experiment [1] in a line: anti-His antibody binders, primary screen, artefact control for SMM control protein annotation, biochemical, small-molecule microarray, 635 nm fluorescence (AID 1128).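 Also: score merges feature fluorescence with signal-to-noise for each printed compound spot.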 The settings on record: anti-His Alexa647 antibody binding, higher = more signal.
Experiment [2] has as its system Human papillomavirus type 1a E7 protein (residues 1-88). As to the kind of experiment: HPV1a E7 small-molecule binders, primary screen, biochemical, small-molecule microarray, residues 1-88, 635 nm (AID 1129). To be noted: small-molecule microarray binding, fluorescence 635 nm; higher = more signal.
The target in experiment [3] is Focal adhesion kinase 1 (Homo sapiens) (UniProt Q05397). In words: small-molecule microarray binders of FAK, primary screen, biochemical, 635/667 nm fluorescence, BSA, DTT (AID 1130).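 Also: composite of spot emission at 667 nm and signal to noise over triplicate slides.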 The settings on record: PTK2 binding, 635 nm fluorescence, higher = more signal.
Experiment [4] relates to Fibrinogen (Alexa647-labelled). As to the kind of experiment: fibrinogen binders on compound microarrays, profiling panel, artefact control for SMM control-protein annotation, biochemical, small-molecule microarray, 635/667 nm fluorescence (AID 1131).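 Also: z-score merges 667 nm fluorescence with per-spot signal-to-noise over triplicate slides.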 To be noted: fibrinogen-A647 binding fluorescence, higher = more signal.
Experiment [5] has as its target Follistatin (Homo sapiens) (UniProt P19883). In words: follistatin binders on small-molecule microarrays, primary screen, biochemical, small-molecule microarray, 635/667 nm fluorescence (AID 1132). To be noted: FST binding, 635 nm fluorescence, higher = more signal.
In experiment [6] the target is Fibroblast growth factor 2 (Homo sapiens) (UniProt P09038). In words: FGF2 binders on small-molecule microarrays, primary screen, biochemical, small-molecule microarray, 635/667 nm fluorescence (AID 1133). To be noted: small-molecule microarray binding, FGF2, fluorescence 635/667; higher = more signal.
Experiment [7] in a line: mitochondrial membrane potential change in A549 cells, profiling panel, cell-based, JC-1 fluorescence, basal, 24 h, 100 nL (AID 1138).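 Also: A549 lung adenocarcinoma cells under basal conditions with no added stimulus; test concentration not given here.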 To be noted: higher = more signal.
The subject of experiment [8] is Lefty1. As to the kind of experiment: Lefty1 binders on small-molecule microarrays, primary screen, biochemical, small-molecule microarray, 635/667 nm fluorescence (AID 1139). To be noted: small-molecule microarray binding, fluorescence 635/667; higher = more signal.
For experiment [9], the system named is wheat germ agglutinin (Triticum aestivum), Alexa647-labelled. As to the kind of experiment: wheat germ agglutinin binders on compound microarrays, profiling panel, artefact control for SMM control-protein annotation, biochemical, small-molecule microarray, 635/667 nm fluorescence (AID 1140).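 Also: score merges 667 nm feature emission with signal to noise over triplicate slides.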 The settings on record: WGA-A647 binding, 635 nm fluorescence, higher = more signal.

Experiment [10] concerns the target Luciferin 4-monooxygenase (Photinus pyralis) (UniProt P08659). In words: firefly luciferase enzyme inhibitors, primary screen, biochemical, luminescence, purified enzyme, 2006 set (AID 1141).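 Also: cell-free assay with purified firefly luciferase at 100 ng per well in PBS; test concentration not given here.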 The settings on record: SteadyGlo luminescence, 30 min, higher = more signal, called active from +8 up or from −8 down.

Calls of active or inactive are those of the source.

Focal adhesion kinase 1 (Homo sapiens), sequence (Q05397 whole entry, looked up): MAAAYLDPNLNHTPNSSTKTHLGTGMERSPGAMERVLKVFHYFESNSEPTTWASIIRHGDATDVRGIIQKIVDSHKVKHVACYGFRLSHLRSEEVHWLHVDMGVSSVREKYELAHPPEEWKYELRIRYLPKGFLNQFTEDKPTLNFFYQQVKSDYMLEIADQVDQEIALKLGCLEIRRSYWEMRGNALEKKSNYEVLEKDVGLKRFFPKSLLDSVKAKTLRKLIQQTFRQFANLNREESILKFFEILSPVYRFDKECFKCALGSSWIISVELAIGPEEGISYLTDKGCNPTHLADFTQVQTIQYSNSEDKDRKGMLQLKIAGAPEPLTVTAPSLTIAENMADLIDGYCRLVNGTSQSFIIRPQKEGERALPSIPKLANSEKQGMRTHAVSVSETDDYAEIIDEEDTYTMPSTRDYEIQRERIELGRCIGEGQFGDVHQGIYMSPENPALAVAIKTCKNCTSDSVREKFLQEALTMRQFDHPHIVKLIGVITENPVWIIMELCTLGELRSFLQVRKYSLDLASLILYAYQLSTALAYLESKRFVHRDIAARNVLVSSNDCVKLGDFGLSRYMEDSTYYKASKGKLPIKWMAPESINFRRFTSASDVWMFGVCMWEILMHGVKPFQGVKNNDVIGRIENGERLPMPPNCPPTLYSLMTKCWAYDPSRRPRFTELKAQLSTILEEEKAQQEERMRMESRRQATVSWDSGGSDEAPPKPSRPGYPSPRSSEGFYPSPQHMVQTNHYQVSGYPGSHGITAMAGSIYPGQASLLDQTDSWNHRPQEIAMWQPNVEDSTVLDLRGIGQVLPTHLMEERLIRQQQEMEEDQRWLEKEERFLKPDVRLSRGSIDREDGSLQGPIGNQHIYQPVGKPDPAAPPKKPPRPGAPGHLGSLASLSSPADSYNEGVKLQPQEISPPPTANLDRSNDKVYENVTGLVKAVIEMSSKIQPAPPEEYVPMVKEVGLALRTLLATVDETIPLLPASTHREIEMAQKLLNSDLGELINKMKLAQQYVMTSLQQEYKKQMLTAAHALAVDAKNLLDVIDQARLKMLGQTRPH
Follistatin (Homo sapiens), sequence (P19883 whole entry, looked up): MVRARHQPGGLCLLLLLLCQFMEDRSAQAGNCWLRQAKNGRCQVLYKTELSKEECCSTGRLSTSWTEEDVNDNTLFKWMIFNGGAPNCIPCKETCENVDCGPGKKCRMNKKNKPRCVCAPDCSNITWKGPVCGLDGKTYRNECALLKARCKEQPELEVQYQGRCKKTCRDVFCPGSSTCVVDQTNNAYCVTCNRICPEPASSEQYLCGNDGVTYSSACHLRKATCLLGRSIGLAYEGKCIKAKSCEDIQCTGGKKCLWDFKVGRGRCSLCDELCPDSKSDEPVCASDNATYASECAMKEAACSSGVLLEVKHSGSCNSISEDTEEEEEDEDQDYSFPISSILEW
Fibroblast growth factor 2 (Homo sapiens), sequence (P09038 whole entry, looked up): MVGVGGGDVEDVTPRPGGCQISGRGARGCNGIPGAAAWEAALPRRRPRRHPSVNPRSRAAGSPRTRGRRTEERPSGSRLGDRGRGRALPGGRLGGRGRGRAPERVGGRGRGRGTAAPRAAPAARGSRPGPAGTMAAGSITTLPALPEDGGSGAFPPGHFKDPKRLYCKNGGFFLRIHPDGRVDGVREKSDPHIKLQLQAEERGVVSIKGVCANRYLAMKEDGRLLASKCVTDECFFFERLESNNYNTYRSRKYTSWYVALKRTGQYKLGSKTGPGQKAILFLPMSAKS
Luciferin 4-monooxygenase (Photinus pyralis), sequence (P08659 whole entry, looked up): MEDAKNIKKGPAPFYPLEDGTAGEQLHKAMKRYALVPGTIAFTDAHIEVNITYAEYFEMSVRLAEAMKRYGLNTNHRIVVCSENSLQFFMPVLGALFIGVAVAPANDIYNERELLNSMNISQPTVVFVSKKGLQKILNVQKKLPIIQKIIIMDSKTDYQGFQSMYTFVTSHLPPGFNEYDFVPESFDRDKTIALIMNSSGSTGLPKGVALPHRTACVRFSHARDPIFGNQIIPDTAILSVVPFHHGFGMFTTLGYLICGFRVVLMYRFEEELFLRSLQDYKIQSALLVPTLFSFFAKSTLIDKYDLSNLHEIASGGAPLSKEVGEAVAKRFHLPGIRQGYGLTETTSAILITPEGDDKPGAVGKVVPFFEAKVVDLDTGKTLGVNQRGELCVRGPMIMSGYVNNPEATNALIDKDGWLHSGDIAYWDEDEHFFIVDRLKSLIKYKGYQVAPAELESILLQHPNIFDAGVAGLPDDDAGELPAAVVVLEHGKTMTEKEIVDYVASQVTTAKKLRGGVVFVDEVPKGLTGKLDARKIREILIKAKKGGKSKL

`C=C(COC)/C(=C/C[C@@H](OC(C)=O)c1ccccc1OCCO)c1cnc2ccccc2c1`: the composite z-score in [1] was 0.782; in experiment [2], 1.06; in experiment [3], 0.423; in experiment [4] it was 0.0866; in [5], 1.43; in experiment [6] it was 1.12. For the same compound, the composite z-score in experiment [8] was 1.54; in [9], 1.2. In addition, the figures for the z-score in [7] and in experiment [10] were -0.159 and -1.47 (inactive), respectively.

In the case of `CC(C)C(O)C1C=CC2C(=O)NC(=O)C2N1Nc1ccccn1` (stereo not given), the composite z-score in experiment [1] was 1.25; in experiment [2], 0.218; in experiment [3], -0.0716; in experiment [4] it was 0.285; in experiment [5], 0.712; in [6], 0.0205. The composite z-score in [8] turned out to be 0.129; in experiment [9], 0.169. In addition, the z-score is 0.44 in [7] and -0.362 (inactive) in experiment [10].

Turning to `OCCCC1=CC(c2ccc(CN3CCCC3)cc2)N(Cc2cccc(OC(F)(F)F)c2)CC1` (stereo not given), the composite z-score is -0.299 in experiment [1]; -0.377 in experiment [2]; 0.213 in experiment [3]; -0.575 in experiment [4]; 0.611 in experiment [5]; 0.215 in experiment [6]. In addition, the results for the composite z-score in experiment [8] and in experiment [9] were 0.326 and -0.227, respectively. Moreover, the z-score in [7] is 1.17; in experiment [10], -0.222 (inactive).

As for `COC(=O)[C@]1(Cc2ccccc2)N=C(c2ccc(OCCCO)cc2)O[C@@H]1c1ccccc1CN=[N+]=[N-]`, the composite z-score in [1] stood at 1.12; in [2], 1.16; in [3] it was 0.687; in experiment [4], 0.415; in experiment [5] it was 1.44; in experiment [6], 0.702. Also, the composite z-score in [8] was determined as 0.0393; in experiment [9], 0.418. Further, the z-score in experiment [7] is -1.74; in experiment [10] it was -1.44 (inactive).

As for `COc1ccc(NN2C(C(O)c3ccc(I)cc3)C=CC3C(=O)N(C4CCCCC4)C(=O)C32)cc1` (stereo not given), the composite z-score is 0.698 in experiment [1]; 1.23 in experiment [2]; -0.0558 in [3]; 0.951 in [4]; 1.3 in [5]; 0.366 in [6]. Also, the composite z-score was found to be 0.946 in [8] and 1.22 in [9]. Besides, the z-score is 0.119 in experiment [7] and 1.29 (inactive) in experiment [10].

For `C=CC[C@]1(C(=O)NCC(O)CO)COC(c2ccc(OCCCO)cc2)=N1` (stereo not given in full), the composite z-score in experiment [1] was -0.493; in experiment [2], 0.57; in experiment [3], -0.0726; in experiment [4], -1.36; in experiment [5], 0.821; in [6] it was 1.01. For the same compound, the figures for the composite z-score in experiment [8] and in experiment [9] were -0.513 and -0.326, respectively. Also, the z-score in [7] was -0.565; in experiment [10] it was 0.0208 (inactive).

As for `COCCOC(=O)N1C(=O)[C@@]2(c3cc(C#CCCO)ccc31)[C@H](c1ccc(OCCO)cc1)N1[C@H](c3ccccc3)[C@H](c3ccccc3)OC(=O)[C@H]1[C@@H]2C(=O)N1CCCCCCC1`, the composite z-score in experiment [1] was found to be 0.939; in experiment [2], 1.2; in experiment [3] it was 0.644; in experiment [4], 0.726; in experiment [5] it was 1.46; in [6], 1.68. Further, the composite z-score in experiment [8] was found to be 1.33; in experiment [9] it was 1.32. Also, the z-score in experiment [7] was -0.901; in experiment [10] it was -0.247 (inactive).

As to `CC(C)(C)N1CC=CC23O[C@@H]4/C=C\CCCOC(=O)C4[C@H]2C(=O)N(CCCO)[C@@H]3C1=O` (stereo not given in full), the composite z-score in experiment [1] was 0.343; in experiment [2], -0.849; in experiment [3] it was -0.572; in experiment [4], -2.06; in [5] it was -0.768; in [6], -0.811. Further, the composite z-score in experiment [8] is -0.538; in experiment [9], -1.38. The z-score in experiment [7] is -0.534; in experiment [10], 0.552 (inactive).

For `C=CCOC(=O)[C@@H]1[C@H]2C(=O)O[C@H](c3ccccc3)[C@H](c3ccccc3)N2[C@H](c2ccc(OCCOC(=O)[C@H]3C[C@H]4C(=O)N5CCC[C@H]5C(=O)N4[C@H]3c3cccc(OCCO)c3)cc2)[C@@]12C(=O)Nc1ccc(I)cc12`, the composite z-score in experiment [1] came to 1.04; in [2], 0.994; in experiment [3] it was 0.746; in experiment [4], 0.241; in experiment [5], 1.4; in experiment [6], 1.38. Also, the figures for the composite z-score in experiment [8] and in experiment [9] were 1.44 and 0.555, respectively. The z-score in [7] is -1.32; in [10], 0.0266 (inactive).

On to `CCOC(=O)C1=CC[C@@H](c2ccccc2)N(S(=O)(=O)c2ccc(C)cc2)[C@H]1c1ccccc1I`, for which the composite z-score is 1.5 in [1]; 1.21 in [2]; 0.475 in experiment [3]; 0.995 in experiment [4]; 0.923 in [5]; 0.184 in experiment [6]. The results for the composite z-score in experiment [8] and in experiment [9] were -0.163 and 1.01, respectively. The z-score in [7] was 1.27; in experiment [10] it was 1.55 (inactive).

With `C=C1C(=O)C=C2CN(C(=O)c3ccccc3)[C@@](Cc3ccc(OC)cc3)(C(=O)OC)[C@@H]12`, the composite z-score is 1.07 in experiment [1]; 1.26 in experiment [2]; 0.408 in [3]; 1.02 in experiment [4]; 1.29 in experiment [5]; -0.0686 in experiment [6]. The composite z-score in [8] came out at 0.381; in experiment [9] it was 1.13. Moreover, the z-score in experiment [7] is -0.322; in experiment [10] it was 3.22 (inactive).

On to `O=C1[C@H]2C=C(I)[C@H](C[C@@H]2c2ccccc2)[C@@]12CO2`, for which the composite z-score is 0.214 in [1]; 0.0555 in [2]; -0.142 in experiment [3]; -0.347 in experiment [4]; 0.742 in experiment [5]; 0.111 in experiment [6]. In addition, the composite z-score is 0.334 in experiment [8] and -0.1 in experiment [9]. Moreover, the z-score in [7] is 0.949; in [10], -0.218 (inactive).
